Only some compounds are listed: those with a hit (about 6.2% of all), similar ones and a draw of the others.
AI-2 QS modul: Vibrio harveyi AI-2 quorum sensing modulators, primary screen, JMH597 strain, luminescence/OD600 ratio; activity change, % at 7.5 µM; 0.4% of 300,000 active; Vibrio harveyi JMH597 AI-2 luminescence/OD600 ratio, 9 h; hits give low values; strain lacks LuxN and CqsS sensors; 0 = neutral-control median; in the data active = activity change below about -75%, passing the limit was not always enough;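 also: luminescence divided by OD600 gain over 9 h not by final OD600 alone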
NTR1 ag: agonists of human NTR1, primary screen, imaging, U2OS cells, beta-arrestin-GFP, high content; NTR1-U2OS beta-arrestin-GFP spot imaging, agonist mode; 0.17% of 330,000 active; AID 493036, 2011; activation, % at 20 µM; Neurotensin receptor type 1 (Homo sapiens), P30989;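 active = activation at or above 40% of the spot to cytoplasm intensity ratio, with at least 20 cells analyzed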;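 also: 0% = DMSO without peptide and 100% = 100 nM NTR1 peptide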
AHR activator: AHR activators, primary screen, cell-based, luminescence, luciferase reporter, human; Aryl hydrocarbon receptor (Homo sapiens), P35869; AID 2796, 2010; AHR-responsive luciferase reporter cells; activation, % at 5 µM; 2.5% of 320,000 active; in the data active = activation above about 47%;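 also: 0% = vehicle wells and 100% = reference agonist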
Target sequence (P35869 whole entry, looked up): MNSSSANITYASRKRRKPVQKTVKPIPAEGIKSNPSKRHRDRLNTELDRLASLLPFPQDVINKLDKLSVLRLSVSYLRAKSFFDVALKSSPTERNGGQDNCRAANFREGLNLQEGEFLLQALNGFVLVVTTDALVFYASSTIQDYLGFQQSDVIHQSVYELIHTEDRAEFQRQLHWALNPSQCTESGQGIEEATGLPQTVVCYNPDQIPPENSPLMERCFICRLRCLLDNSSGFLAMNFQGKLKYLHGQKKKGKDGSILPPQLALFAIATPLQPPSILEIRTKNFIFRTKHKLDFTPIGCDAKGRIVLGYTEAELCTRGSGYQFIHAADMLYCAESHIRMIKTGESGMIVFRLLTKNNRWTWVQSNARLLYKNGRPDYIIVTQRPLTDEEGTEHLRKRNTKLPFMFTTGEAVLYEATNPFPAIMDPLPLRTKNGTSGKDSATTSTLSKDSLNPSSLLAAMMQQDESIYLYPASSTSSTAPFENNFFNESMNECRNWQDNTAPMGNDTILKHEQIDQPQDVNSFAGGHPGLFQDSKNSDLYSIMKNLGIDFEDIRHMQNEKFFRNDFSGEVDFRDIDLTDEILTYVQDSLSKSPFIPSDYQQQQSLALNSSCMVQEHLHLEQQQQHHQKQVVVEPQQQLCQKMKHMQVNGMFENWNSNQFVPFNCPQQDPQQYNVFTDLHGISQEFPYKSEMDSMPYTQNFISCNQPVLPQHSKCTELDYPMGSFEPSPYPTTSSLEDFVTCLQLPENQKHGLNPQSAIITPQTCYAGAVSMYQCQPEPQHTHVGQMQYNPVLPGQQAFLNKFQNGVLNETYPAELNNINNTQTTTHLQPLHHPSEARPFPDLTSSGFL
NR3A LBD binder: binders of NR3A ligand-binding domain, primary screen, biophysical, differential scanning fluorimetry, uHTS; Glutamate receptor ionotropic, NMDA 3A (GRIN3A) ligand-binding domain; NR3A LBD differential scanning fluorimetry, Tm shift; 0% = protein alone, 100% = glycine-bound protein; Tm shift relative to glycine control, % at 25 µM; 2.5% of 340,000 active;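 active = melting temperature shift of at least 10% of the positive control shift, at one fixed dose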
Mot1-301 SUMO: yeast Mot1-301 growth rescue at high temperature, primary screen, SUMOylation pathway inhibitor project, S. cerevisiae, ATP luminescence, 38.5C. S. cerevisiae Mot1-301 growth rescue; percent above DMSO median, 100 means doubled. growth rescue, % at 18.8 µM. 1% of 320,000 active. AID 2716, 2010;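 active = every valid replicate shows activation above 250% relative to neutral control wells; inactive = the rest, any valid replicate at or below 250%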;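 also: OY570 slx delta 5 strain wells were the positive control but not used for scaling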
H9c2 protect: cardioprotection against H2O2-induced cell death, primary screen, uHTS, H9c2 cells, ATPLite luminescence; H9c2 cardiomyocytes, H2O2 injury protection, 2 h; protection from H2O2 cell death, % at 20 µM; 0.63% of 360,000 active;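 active = compounds giving at least 50% protection of heart cells from peroxide-induced death in the single-dose screen, raw or plate-pattern-corrected value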;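 also: 0% = DMSO wells with peroxide and 100% = DMSO wells without peroxide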
Active calls of the source: *.

`O=c1/c(=C/c2ccccn2)sc2n1CN(c1ccccc1)CN=2` gave AI-2 QS modul 25, NTR1 ag 0, AHR activator 9, NR3A LBD binder 1, Mot1-301 SUMO 5 and H9c2 protect 9.
For COc1ccc(Nc2nnc(-c3ccc(O)cc3)c3ccccc23)cc1 the results were AI-2 QS modul 22, NTR1 ag 0, AHR activator 23, NR3A LBD binder -6, Mot1-301 SUMO 4 and H9c2 protect 28.
Cc1ccc(NC(=O)COC(=O)Cc2c[nH]c3ccccc23)cc1C was read as NTR1 ag -2, AHR activator 9, NR3A LBD binder 2 and H9c2 protect 2.
CCOc1ccccc1-c1nc2c(s1)CCc1onc(-c3ccc(OC)cc3)c1-2 was read as AI-2 QS modul 6, NTR1 ag 6, AHR activator 6, NR3A LBD binder 17*, Mot1-301 SUMO 5 and H9c2 protect -4.
Screening CC(C)c1cc(C(N)=O)c(NC(=O)c2cccc(COc3ccc(Cl)cc3)c2)s1 returned AI-2 QS modul 21, NTR1 ag 13, AHR activator -3, NR3A LBD binder 16*, Mot1-301 SUMO 18 and H9c2 protect 1.
Screening CC(=O)Nc1ccc(S(=O)(=O)Nc2nc3ccccc3nc2Nc2ccc(S(N)(=O)=O)cc2)cc1 returned AI-2 QS modul 20, NTR1 ag 0, AHR activator 4, NR3A LBD binder 27*, Mot1-301 SUMO -13 and H9c2 protect -1.
CC(=O)c1ccc(NC(=O)c2ccc(NC(=O)CCS(=O)(=O)c3cccs3)cc2)cc1 was read as AI-2 QS modul 2, NTR1 ag 14, AHR activator 1, NR3A LBD binder 21*, Mot1-301 SUMO -20 and H9c2 protect 19.
Screening Cc1ccc(C23CC4CC(CC(C(=O)NC(C)C(N)=O)(C4)C2)C3)cc1 (stereo not given) returned AI-2 QS modul 17, NTR1 ag 0, AHR activator 12, NR3A LBD binder -1, Mot1-301 SUMO -4 and H9c2 protect -3.
Screening O=C(OCC(=O)N1CCOCC1)c1cc(F)c(F)cc1Cl returned AI-2 QS modul 17, NTR1 ag -1, AHR activator -1, NR3A LBD binder 2, Mot1-301 SUMO -2 and H9c2 protect 0.
Screening O=C(COc1ccc(/C=N/NC(=O)c2cccnc2)cc1)Nc1ccccc1 returned AI-2 QS modul 56, NTR1 ag 1, AHR activator 4, NR3A LBD binder 13*, Mot1-301 SUMO 7 and H9c2 protect 19.
CCOC(=O)c1cc(CC)sc1NC(=O)c1ccc([N+](=O)[O-])c(N2CCOCC2)c1 was read as AI-2 QS modul 13, NTR1 ag 0, AHR activator -1, NR3A LBD binder 4, Mot1-301 SUMO 371* and H9c2 protect -14.
Screening CC1(C(=O)NS(=O)(=O)c2ccc(Cl)cc2)CCN1C(=O)C/C=C/c1ccccc1 (stereo not given) returned H9c2 protect 4.
CC1=N/C(=C\c2ccc([N+](=O)[O-])cc2)C(=O)N1c1ccc(F)cc1F was read as AI-2 QS modul 47, NTR1 ag 1, AHR activator -1, NR3A LBD binder 0, Mot1-301 SUMO -10 and H9c2 protect -12.
Screening Cc1ccc2nc(Cl)c(CNCc3ccccc3)cc2c1 returned AI-2 QS modul -82*, NTR1 ag 0, AHR activator 4, NR3A LBD binder -3, Mot1-301 SUMO 0 and H9c2 protect 0.
For Cc1ccc(CC(=O)Nc2cc([N+](=O)[O-])ccc2F)cc1 the results were AI-2 QS modul 11, NTR1 ag 0, AHR activator -3, NR3A LBD binder -4, Mot1-301 SUMO 40 and H9c2 protect -10.
For COc1cc(NC(=O)c2ccc3c(c2)OCCO3)ccc1NC(=O)c1ccccc1Cl the results were AI-2 QS modul 23, NTR1 ag 1, AHR activator -17, NR3A LBD binder 29*, Mot1-301 SUMO 138 and H9c2 protect 5.
